Data from PubChem BioAssay (Tox21).
Inconclusive results are not listed. Unmarked numbers belong to inactive results. The call rests on the fitted dose curve; in most records, active means well fitted cell-killing curve with a large enough effect in the repeat runs; inconclusive means weak or mixed curves, or effect the other way; inactive means flat fitted curve, though single readings scatter.

test: qHTS assay to identify small molecule antagonists of the estrogen related receptor signaling pathway with the pleiotropic PPARgamma coactivator (PGC) cell viability counter screen (AID 1224822;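 further: viability read after 17.5 h compound exposure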); conditions: ERR/PGC reporter cell line viability counter screen; series mostly up to 46.1 µM; viability change, negative = cytotoxic: at the top concentration
Summary of the method: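 PGC/ERR cells rested 6 h, then compound-treated 17.5 h at 37 C. CellTiter-Fluor added for 30 min at 37 C, viability measured by fluorescence intensity.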
On the % scale 0 is the no-effect control and ±100 the full control effect.

Row | Compound | viability change, negative = cytotoxic
1 | Cc1ccc(S(=O)(=O)N[C@@H](CCCCN)C(=O)CCl)cc1 | -15.7%
2 | CCCN1CCC[C@@H]2Cc3nc(N)ncc3C[C@H]21 | -4.03%
3 | C=C(C)[C@H]1CN[C@H](C(=O)O)[C@H]1CC(=O)O | 9.33%
